Results filed as inconclusive are left out. Calls of active or inactive are those of the source. The call rests on the fitted dose curve; in most records, active means well fitted inhibition curve with a large enough effect; inconclusive means small, poorly fitted or top-dose-only effect; inactive means no such curve, though single readings can be large or run the other way.
Potency means the concentration at half of the fitted maximal effect.

The target in this test is Cruzipain (Trypanosoma cruzi) (UniProt P25779). Description: Confirmation qHTS Assay for Inhibitors of Cruzain. Further: nearly all actives have a fitted effect of over 40% in size.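 On activity change, negative = inhibition: plate controls were uninhibited enzyme control for no effect and buffer wells lacking enzyme for full effect.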 The note with it: purified cruzain, Z-FR-AMC fluorescence, 0.01% Triton. In a few lines: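 Purified cruzain, 1.5 nM, pre-incubated 15 min at room temperature with compound in 100 mM sodium acetate pH 5.5, 5 mM DTT, 0.01% Triton X-100. Then 2 uM Z-FR-AMC added; AMC fluorescence (ex 360/em 450 nm) increase over 60 s gave reaction progress.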
Chain of Cruzipain (Trypanosoma cruzi) (P25779 123-467 limits assumed): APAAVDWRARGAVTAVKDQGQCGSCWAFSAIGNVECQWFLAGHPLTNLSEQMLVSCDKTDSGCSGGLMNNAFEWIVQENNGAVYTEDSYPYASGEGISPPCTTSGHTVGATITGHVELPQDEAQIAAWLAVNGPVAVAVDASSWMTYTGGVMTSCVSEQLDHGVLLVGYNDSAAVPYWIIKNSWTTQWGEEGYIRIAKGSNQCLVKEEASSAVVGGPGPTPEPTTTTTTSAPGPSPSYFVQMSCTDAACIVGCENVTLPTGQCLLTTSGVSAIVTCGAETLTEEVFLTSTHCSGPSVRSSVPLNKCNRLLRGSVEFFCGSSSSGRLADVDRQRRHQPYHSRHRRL
For orientation: In qHTS, concentration-response curves come from the screen itself.
`Cc1ccccc1OCC(=O)NCC(=O)OCC(=O)c1ccc2ccccc2c1`: the Potency is 14.1 µM (active).

Regarding `CN(C)c1nc(C#N)nc(N(C)C)n1`, the Potency was 14.1 µM (active).

With `CCc1ccc2[nH]c(=O)c(CN(Cc3ccccc3)Cc3nnnn3Cc3ccccc3)cc2c1`, the activity change, negative = inhibition was -20% (inactive).

`CCC(C)c1ccccc1OCCn1c(CCNC(=O)C2CCCCC2)nc2ccccc21` (centres undefined): the Potency is 10 µM (active).

Consider `CCOC(=O)C(C(=O)OCC)N(C#N)c1nc(SC)nc(N(C)C)n1`, for which the Potency is 5.01 µM (active).

Take `c1ccc(CNCc2nnc(-c3cc4ccccc4[nH]3)s2)cc1`: the activity change, negative = inhibition is -7.37% (inactive).

In the case of `Cc1ccc(OCCCn2c(CCCNC(=O)C3CCCCC3)nc3ccccc32)cc1`, the activity change, negative = inhibition is -20.3% (inactive).

In the case of `CCSc1nnc(NC(=O)c2ccc(Br)s2)s1`, the activity change, negative = inhibition was -4.82% (inactive).

On to `CC(C)N(CCC(=O)c1ccc2ccccc2c1)Cc1ccccc1`, for which the Potency is 31.6 µM (active).

With `O=C(CNC(=O)C(c1ccccc1)c1ccccc1)OCC(=O)c1ccc2ccccc2c1`, the activity change, negative = inhibition is 28.2% (inactive).

Regarding `COc1nc(C#N)nc(N2CCCC2)n1`, the Potency is 3.98 µM (active).

Consider `O=c1cc(-c2cccc(Br)c2)nc(-c2ccccc2F)o1`, for which the Potency was 11.2 µM (active).

With `CC(C)(C)Nc1nc(C#N)nc(Nc2ccccc2)n1`, the Potency is 2.24 µM (active).

Turning to `C/C(CC(=O)Nc1ccc(Cl)c(Cl)c1)=N\NC(N)=S`, the Potency is 1.12 µM (active).

As for `CCc1ccc(OCCCCn2c(CCNC(=O)C3CCCCC3)nc3ccccc32)cc1`, the Potency was 1.58 µM (active).

For the compound `COc1ccccc1NC(=O)C(OC(=O)CNC(=O)c1ccccc1)c1ccccc1` (centres undefined), the Potency was 10 µM (active).

As to `CCOC(=O)CNC(=O)C1CCCCC1`, the activity change, negative = inhibition is -11.9% (inactive).

As to `COc1ccc(C(=O)NCC(=O)OCC(=O)c2ccc3ccccc3c2)cc1`, the Potency is 15.8 µM (active).

As for `N#Cc1c(NC(=O)CSc2ncnc3c2cnn3-c2ccccc2Cl)sc2c1CCCC2`, the activity change, negative = inhibition is -1.46% (inactive).

On to `N#Cc1nc(NC2CCCC2)c2ncn(-c3cc(F)cc(F)c3)c2n1`, for which the Potency was 0.316 µM (active).

As for `CC(C)(C)c1ccccc1Nc1nc(C#N)nc(NC2CCCC2)n1`, the Potency is 2 µM (active).

`CCc1ccc(-c2nc3c(=O)n(C)c(=O)nc-3n(CC)n2)cc1`: the Potency was 2.51 µM (active).

On to `Cc1cc(OCCCn2c(CCNC(=O)C3CCCCC3)nc3ccccc32)ccc1Cl`, for which the Potency is 1.12 µM (active).

As to `COc1ccc(/C=N/NC(=O)c2ccc(Br)cc2)cc1Cn1cc(Cl)cn1`, the activity change, negative = inhibition is -13.6% (inactive).

These data come from PubChem BioAssay AID2158 (National Center for Advancing Translational Sciences (NCATS), 2009).
